High-throughput results deposited in PubChem BioAssay by National Center for Advancing Translational Sciences (NCATS).
TR SRC2 fluor cs – alters Texas Red total fluorescence, flagging assay interference; TRb/SRC2 Texas Red total fluorescence interference; Potency, µM (titrated, usually from 106 µM), without a hit: at the highest dose fluorescence change, negative = quenching; 0.29% of 280,000 active; active means well fitted curve in either direction with a large enough effect; inconclusive means small, poorly fitted or top-dose-only effect
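Flags fluorescent or light-absorbing compounds by total fluorescence, S + 2P, at 555 nm excitation and 632 nm emission. Mixture: 20 nM Texas Red SRC2 peptide, 0.6 uM human TRb LBD, 1 uM T3, 5% DMSO; compound exposure 5 h at ambient temperature.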
TRb SRC2 PPI – disrupts binding of human TR beta to SRC2 | 0.065% of 280,000 active | Potency, µM (series often up to 106 µM), for the others: at the top dose activity change, negative = inhibition, usual class: inhibitors | AID 1469 | TRbeta-SRC2 peptide binding, fluorescence polarization; receptor liganded with 1 µM T3 | P10828;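 further: plate controls were bound peptide for no effect and peptide without receptor for full effect; nearly all actives have a fitted effect of over 50% in size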
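Polarization signal, normalized between peptide-alone and full complex controls, measured compound effects on T3-liganded human TRb LBD (0.6 uM) binding 20 nM Texas Red SRC2 peptide after 5 hr.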
Tau ThT inhib – blocks human tau fibril formation measured by thioflavin T; P10636; recombinant tau K18 P301L, heparin-induced fibrillization, ThT fluorescence; Potency, µM (doses to about 57.4 µM), without a hit: top-dose activity, negative = inhibition, usual class: inhibitors; 2.1% of 270,000 active; further: nearly all actives have a fitted effect of over 55% in size
Target sequence (P10636 561-689 P618L limits assumed): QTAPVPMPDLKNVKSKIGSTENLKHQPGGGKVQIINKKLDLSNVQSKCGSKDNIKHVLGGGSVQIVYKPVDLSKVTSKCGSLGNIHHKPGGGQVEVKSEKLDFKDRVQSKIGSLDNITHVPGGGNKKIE
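K18 P301L tau (15 uM + 0.24 uM Alexa 594-tagged), heparin 20 uM, NaOAc pH 7, 6 h 37 C; ThT 30 uM, 1 h RT, ex 450/em 510 nm.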
Tau FP inhib – blocks human tau fibril formation measured by polarization | K18 P301L tau heparin fibrillization, Alexa594 FP, 6 h | Potency, µM (series often up to 57.7 µM), inactives show at the highest dose activity, negative = inhibition, hits mostly inhibitors | 0.39% of 280,000 active; further: nearly all actives have a fitted effect of over 55% in size
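Steps: dispense K18 P301L tau (15 uM plus 0.24 uM Alexa 594 tracer, final) in pH 7 sodium acetate; add compound; add heparin (20 uM final); incubate 6 hr, 37 C; add ThT (30 uM final); after 1 hr ambient, read FP.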
Tau fluor cs – counter-screen for tau fibril formation inhibitors; tau K18 P301L (four-repeat tau fragment) Alexa594 fluorescence, heparin fibrillization; Potency, µM (series often up to 57.7 µM), inactives show top-dose activity change, negative = decrease; 0.93% of 280,000 active; further: nearly all actives have a fitted effect of over 55% in size
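Human K18 P301L tau (15 uM unlabeled plus 0.24 uM Alexa 594-labeled, final) in 100 mM sodium acetate pH 7 was mixed with compound and 20 uM heparin and incubated 6 hr at 37 C.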
* marks the source's active call; other numbers are inactive results; u = inconclusive; x = no result shown; [ ] = another dose, or the depositor's remark. Compounds with a hit are over-represented: about 3.1% of the library has one in this group of screens. Unless noted, the call rests on the fitted dose curve; in most records, active means well fitted curve in the direction sought with a large enough effect; inconclusive means small, poorly fitted or top-dose-only effect, or another doubt; inactive means no such curve, though single readings can be large; an effect the other way counts as inactive or inconclusive. Unless noted, on the % scale 0 is the no-effect control and ±100 the full control effect; potency means the concentration at half of the fitted maximal effect.

SMILES	TR SRC2 fluor cs	TRb SRC2 PPI	Tau ThT inhib	Tau FP inhib	Tau fluor cs
CN(C)c1ccc(/C=N/NC(=O)c2cc(=O)[nH]c3ccccc23)cc1	2%	2%	-12%	7%	-1%
Cc1cc2n(n1)C(c1cn(-c3ccccc3)nc1C)Nc1ccccc1-2 (stereo unspecified)	-1%	3%	-7%	-9%	-19%
CCCn1cc(S(=O)(=O)c2cccc(Cl)c2)c(=O)c2cc(F)c(N3CCN(CC)CC3)cc21	112µM*[quencher]	-26%	6%	3%	5%
CCN1CCN(CCCNC(=O)Cn2c(-c3cccs3)cc3cc(F)ccc32)CC1	141µM*[quencher]	u	-4%	-2%	-6%
COc1cc(/C=C2/C(=O)NN(c3ccc(Cl)cc3)C2=O)ccc1OC(=O)c1ccco1	-9%	-3%	14µM*	5%	u
C/C=C\C1=CCCC1Nc1ncnc2ccc(-c3c(C)noc3C)cc12 (stereo unspecified)	0%	-7%	x	x	x
CCOC(=O)c1nn(-c2ccccc2C)c(=O)c(C#N)c1C	0%	8%	u	0%	-17%
CCC1CN(C(=O)N2CCC(C(=O)N(C)Cc3ccccc3)CC2)c2ccccc2O1 (stereo unspecified)	-10%	-3%	4%	-7%	-14%
Cc1ccc(-c2[nH]c3ccccc3c2SCCNC(=O)c2cc3ccccc3oc2=O)cc1	0%	3%	u	-9%	8.9µM*[quencher]
N#C/C(=C\c1ccc(O)c(O)c1)C(=O)c1ccc(O)c(O)c1	-6%	-3%	u	0%	-25%
C/C(C/C(C)=C1/SC(=S)NC1=O)=C1\SC(=S)NC1=O	-1%	6%	16µM*	-1%	-25%
O=C(CNC(=O)c1ccccc1F)Nc1ccccc1C(F)(F)F	2%	-9%	-9%	-4%	-7%
CC(=O)[C@]1(O)CCC2C3C=C(Cl)C4=CC(=O)C5CC5[C@@]4(C)C3CC[C@]21C (stereo partly specified)	0%	-7%	2%	-6%	-8%
Cc1cccc(OCCNc2cc(N3CCN(C)CC3)ccc2[N+](=O)[O-])c1	-1%	10%	u	-12%	u
Cc1nc(C)c(-c2csc(Nc3ccc(F)cc3)n2)s1	-3%	2%	u	u	20µM*[quencher]
NN/C(=C\[N+](=O)[O-])Nc1ccc(Cl)cc1	-2%	7%	16µM*	-2%	u
Cc1ccc(C(=O)/C=C/c2cn(CC(O)CN3CCOCC3)c3ccccc23)cc1 (stereo unspecified)	-3%	9%	u	6%	-23%
Clc1ccc(/C(Cc2nc3ccccc3[nH]2)=N\Nc2ccccc2)cc1	1%	-9%	u	-8%	13µM*[quencher]
Cc1[nH]nc(N)c1-c1ccc(Cl)cc1	-2%	-2%	-1%	0%	-4%
CC1CCN(c2ccc(NC(=S)NC(=O)c3ccc(-c4cccc([N+](=O)[O-])c4)o3)cc2)CC1	0%	12%	2µM*	-4%	u
CCOc1ccc(C2c3[nH]c4ccccc4c3CCN2C(=O)CSc2ccccc2)cc1 (stereo unspecified)	2.8µM*[quencher]	-16%	3%	4%	-6%
COCc1[nH]nc2c1C(c1ccc(OC)c(OC)c1)C(C#N)=C(N)O2 (stereo unspecified)	0%	-11%	-7%	-4%	-3%
N#C/C(=C\Nc1ccccc1O)c1nc2ccccc2o1	3%	0%	u	u	18µM*[quencher]
CC(=O)Oc1cccc(/C=C2\C=C(c3ccc(C)cc3)OC2=O)c1	-4%	-2%	u	-8%	-15%
COc1ccc(OC)c(Nc2ccc(Nc3cc(OC)ccc3OC)nn2)c1	-8%	-2%	u	u	13µM*[quencher]
SMILES	TR SRC2 fluor cs	TRb SRC2 PPI	Tau ThT inhib	Tau FP inhib	Tau fluor cs
Cc1ccc(S(=O)(=O)Nc2ccc(N=Nc3ccc(O)cc3)cc2)cc1	-1%	2%	14µM*	u	18µM*[quencher]
CCN1CCN(Cc2ccc(NC(=O)c3cc(NC(=O)c4cc(-c5ccc(OC)cc5)n[nH]4)cc(OC)c3)cc2C(F)(F)F)CC1	0%	4%	u	28µM*	u
O=C1Nc2ccc([N+](=O)[O-])cc2OC1CCN1CCOCC1 (stereo unspecified)	-6%	5%	-16%	-2%	-5%
CCOC(=O)CC1=C(C(=O)OCC)C(c2cc(OC)c(OC)cc2OC)C(C#N)=C(N)O1 (stereo unspecified)	-1%	-8%	-20%	-3%	-13%
CC(=O)Oc1ccc2c(c1)CCC1C2CC[C@@]2(C)C1CC(OC(C)=O)C2OC(C)=O (stereo partly specified)	-3%	-2%	-6%	-2%	-1%
COc1ccc(C2=NN(S(C)(=O)=O)C(c3cn(-c4ccccc4)nc3-c3cccs3)C2)cc1 (stereo unspecified)	-2%	4%	8%	20µM*	u
